# Screening results deposited in PubChem BioAssay by Sanford-Burnham Center for Chemical Genomics.
# SENP6 inh – SENP6 protease inhibitors, primary screen, biochemical, luminescence, uHTS. Sentrin-specific protease 6 (Homo sapiens), Q9GZR1. hit rate 1.8% among 330,000. AID 2599, 2010. Recombinant SENP6 catalytic domain, aminoluciferin luminescence. inhibition, % at 10 µM;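 active = inhibition above about 50% at the single tested dose, limit read from the data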;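 also: plate controls were DMSO wells with enzyme for no effect and DMSO wells lacking enzyme for full effect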
# SENP7 inh – SENP7 protease inhibitors, primary screen, biochemical, luminescence, uHTS; Sentrin-specific protease 7 (Homo sapiens), Q9BQF6; recombinant SENP7, Z-RLRGG-aminoluciferin luminescence, 40 min; inhibition, % at 5 µM; hit rate 1.5% among 330,000; AID 434973, 2010;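 active = inhibition above about 50% at the single test dose, limit read from the data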;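 also: plate controls were DMSO with enzyme for no effect and no enzyme buffer wells for full effect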
# Target sequence (Q9BQF6 706-1050 limits assumed): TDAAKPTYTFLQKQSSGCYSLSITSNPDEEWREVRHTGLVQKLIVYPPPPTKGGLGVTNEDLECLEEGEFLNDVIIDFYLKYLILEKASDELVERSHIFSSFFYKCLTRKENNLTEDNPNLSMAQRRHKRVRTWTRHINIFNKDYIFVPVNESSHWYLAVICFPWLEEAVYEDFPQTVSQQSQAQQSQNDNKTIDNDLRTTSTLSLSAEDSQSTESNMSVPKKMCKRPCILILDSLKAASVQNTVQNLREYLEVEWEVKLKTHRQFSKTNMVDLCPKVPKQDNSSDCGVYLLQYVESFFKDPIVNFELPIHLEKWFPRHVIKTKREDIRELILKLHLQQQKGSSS
# PPC-1+TRAIL kill – compounds killing PPC-1 cancer cells with TRAIL present, primary screen, TRAIL potentiator project, ATPLite luminescence, uHTS | PPC-1 cells + TRAIL, ATPLite viability luminescence | cell killing (% activity), % at 4 µM or 5 µM | hit rate 0.41% among 220,000;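 active = cell killing above 50% in the first pass at 4 µM, then a duplicate retest at 5 µM averaging 50% or more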;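 also: plate controls were cells with TRAIL plus DMSO for no effect and medium-only wells lacking cells for full effect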
# SENP8 block-1 – human SENP8 protease inhibitors, primary screen, biochemical, fluorescence, Nedd8 protein substrate, uHTS; inhibition, % at 20 µM; recombinant SENP8; hit rate 0.64% among 360,000; in the data active = inhibition mostly above about 40%, no sharp cut-off; inactive = mostly below about 27%
# SENP8 block-2 – SENP8 protease inhibitors, primary screen, biochemical, luminescence; purified SENP8, Z-RLRGG-aminoluciferin cleavage; inhibition, % at 10 µM; hit rate 1.2% among 330,000; AID 2540, 2010; in the data active = inhibition above about 50%
# TRAIL sens C8 – viability loss with TRAIL in NB7+C8 cells, primary screen, TRAIL sensitizer project, cell-based, ATPlite luminescence | inhibition (viability loss, TRAIL sensitization), % at 10 µM | hit rate 1% among 360,000 | AID 624354, 2012;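 active = compounds causing at least 50% loss of cell viability in the single-dose screen, relative to plate controls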
# SENP8 confirm – SENP8 protease inhibitors, retest, confirmation, biochemical, luminescence, single concentration; shares compounds with SENP7 inh; hit rate 40% among 6,200; inhibition, % at 12.5 µM; Recombinant SENP8, Z-RLRGG-aminoluciferin luminescence, 60 min; AID 488912, 2010;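 active = mean inhibition across replicates above about 50%, limit read from the data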
# SENP6 conf – SENP6 protease inhibitors, confirmation, biochemical, luminescence, single concentration; shares compounds with SENP7 inh; recombinant SENP6, Z-RLRGG-aminoluciferin luminescence; inhibition, % at 12.5 µM; hit rate 58% among 6,200; AID 488915, 2010
# SENP7 conf – SENP7 protease inhibitors, retest, confirmation, biochemical, luminescence, single concentration; shares compounds with SENP7 inh; hit rate 69% among 6,200; AID 488917, 2010; inhibition, % at 12.5 µM; recombinant SENP7, Z-RLRGG-aminoluciferin luminescence, 40 min
# Casp3 SENP sel – caspase-3 protease inhibitors, confirmation, selectivity assay for SENP inhibitor project, biochemical, single concentration; hit rate 60% among 6,200; purified caspase-3, Z-DEVD-aminoluciferin luminescence, 60 min; inhibition, % at 12.5 µM; shares compounds with SENP7 inh;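 active = mean inhibition above about 50%, limit read from the data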;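 also: plate controls were enzyme with DMSO for no effect and wells without caspase-3 for full effect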
# SENP luc ctr – interferes with luciferase luminescence in SENP counter-screen. inhibition, % at 12.5 µM. shares compounds with SENP7 inh. AID 488919. Pre-incubated SENP8/Z-RLRGG-aminoluciferin, luciferase luminescence interference. hit rate 39% among 6,200;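 active = mean inhibition above about 50% when retested at one dose, limit read from the data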;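 also: plate controls were DMSO wells with completed reaction for no effect and substrate without enzyme for full effect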
# * hit, by the source's call; x = not tested or not shown. Sampled rows, rich in hits. Any-hit rate of the full collection: about 3%.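 The calls were made as follows, unless noted: active = mean inhibition above about 50% in the one-dose retest (limit read from the data); inactive = the rest.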
SMILES,SENP6 inh,SENP7 inh,PPC-1+TRAIL kill,SENP8 block-1,SENP8 block-2,TRAIL sens C8,SENP8 confirm,SENP6 conf,SENP7 conf,Casp3 SENP sel,SENP luc ctr
O=C(Nc1ccc(NC(=O)C2CC2)cn1)c1ccccc1,65.1*,45.3,x,9.5,31.8,50.3*,54.9*,53.3*,77.4*,84.5*,8.3
CC(C)c1ccc(/C=N/Nc2ccc(C(=O)O)cc2)cc1,97.8*,100.6*,39.0,-100.8,97.0*,15.3,99.2*,100.0*,102.6*,97.2*,98.6*
CC(=O)NCc1ccc(-c2nc3ccccc3s2)cc1,79.7*,71.8*,32.2,-100.2,64.0*,39.3,0.9,58.7*,87.1*,77.0*,29.7
Cc1cc(C)n(C(=O)CNC(=O)c2ccc(Cl)cc2Cl)n1,26.8,29.2,x,13.4,-5.7,-7.8,x,x,x,x,x
CCN1CCC[C@H]1CNCCCn1cnc2c(SC)ncnc21,x,x,x,15.8,x,8.2,x,x,x,x,x
Cc1ccc(Nc2ncnc3c2oc2ccccc23)cc1,66.3*,33.3,-13.5,-283.4,34.8,10.5,-7.4,23.0,74.1*,27.7,8.6
CC(C)OC(=O)CC(=O)c1sc2nc3c(cc2c1N)CN(C)CC3,54.2*,-8.0,15.8,x,0.9,x,3.9,4.1,-6.7,0.8,-6.4
COc1ccc(C(=O)N[C@H]2CCCCNC2=O)cc1OC1CCN(C(C)C)CC1,-6.7,-4.8,x,3.6,3.3,-2.0,x,x,x,x,x
CSc1ccc(/C=N/NC(=O)c2ccc(C)c(C)c2)cc1,-27.6,-0.7,3.6,-100.0,-5.5,-3.9,x,x,x,x,x
C(=N\Nc1nc(-c2ccccc2)cs1)/c1cccs1,63.6*,1.5,19.0,-67.8,31.3,0.4,62.7*,64.6*,88.4*,33.0,0.4
O=C(Nc1cccc([N+](=O)[O-])c1)c1ccc2ccccc2c1O,90.5*,91.7*,27.7,5.4,92.3*,54.0*,-3.5,30.5,28.4,26.9,0.3
CCC(=O)N(C1=C(NC)C(=O)c2ccccc2C1=O)C(C)C,86.5*,32.6,49.9,58.9*,3.3,37.4,27.6,49.8,22.9,40.1,1.1
Cc1cccc(C(=O)Nc2nnc(S(=O)(=O)N3CCC(C)CC3)s2)c1,6.8,-0.9,x,-118.7,5.6,-12.3,x,x,x,x,x
Cn1c(O)c(N=Nc2ccccc2)c2ccccc21,2.8,2.2,x,2.9,-1.3,0.3,x,x,x,x,x
CCOCCCNC(=O)c1cc2c(s1)-c1ccccc1SC2,-8.4,-4.3,x,-6.9,1.3,3.9,x,x,x,x,x
Cn1cc([N+](=O)[O-])c(C(=O)Nc2ccc(C(=O)N3CCCCC3)cc2)n1,-6.0,7.1,-0.8,14.1,-5.3,14.4,x,x,x,x,x
O=C(CSc1nnc(NC(=O)c2ccccc2F)s1)NC1CCCC1,-4.4,-0.4,x,-1.7,-1.1,37.8,x,x,x,x,x
